Source: PubChem (National Center for Advancing Translational Sciences (NCATS))
Sampled rows, rich in hits. Any-hit rate of the full collection: about 19%.
Lassa entry inh – blocks Lassa virus binding to or entry into cells; AID 540256; 1.2% of 300,000 active; Lassa virus pseudotype entry inhibition, cell reporter; Potency, µM (highest dose often 37.9 µM), for inactives: at the highest dose activity change, negative = inhibition, most hits filed as inhibitors; calls by dose curve; tested in HEK293 cells; also: potency is read from the fitted curve at half-maximal effect; % is scaled to controls: 0 for no effect and ±100 for the full control effect; nearly all actives have a fitted effect of over 50% in size
Pf growth 96h – inhibits malaria parasite growth, 96 h; AID 504834; 6.9% of 320,000 active; P. falciparum luciferase reporter growth, 96 h; Potency, µM (top dose mostly 28.7 µM), inactives show top-dose activity change, negative = inhibition, most hits filed as inhibitors; also: potency is read from the fitted curve at half-maximal effect; % is scaled to controls: 0 for no effect and ±100 for the full control effect
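Compounds incubated with erythrocytes infected by luciferase-expressing P. falciparum (2% hematocrit, 0.05% parasitemia final) for 96 hours, 37 C in 5% CO2. Growth inhibition scored as decreased luciferase luminescence.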
MARV entry inh – blocks Marburg virus binding to or entry into cells. Marburg virus pseudotyped entry inhibition, cell reporter. Potency, µM (highest dose often 37.8 µM), inactives show at the top dose activity change, negative = inhibition, most hits filed as inhibitors. 1.8% of 300,000 active. AID 540276; calls by dose curve; tested in HEK293 cells; also: potency is read from the fitted curve at half-maximal effect; % is scaled to controls: 0 for no effect and ±100 for the full control effect
Shiga inhibitor – Shiga toxin inhibition. Vero cells, Shiga toxin protein synthesis inhibition reporter. inhibition, % at 38.7 µM. 9.2% of 290,000 active. AID 2315; in the data active = inhibition mostly above about 28%, no sharp cut-off; inactive = mostly below about 43%; also: 0% is about no effect
Pf growth 48h – P. falciparum growth inhibition at 48 hours (one generation). AID 504832. P. falciparum luciferase growth in erythrocytes, 48 h. 5.9% of 310,000 active. Potency, µM (titrated, usually from 28.7 µM), for the others: at the top dose activity change, negative = inhibition, most hits filed as inhibitors; also: potency is read from the fitted curve at half-maximal effect; % is scaled to controls: 0 for no effect and ±100 for the full control effect
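Firefly luciferase activity from engineered P. falciparum reports growth; inhibitors lower the luminescent signal. Cultures contained 2% hematocrit erythrocytes at 0.1% final parasitemia.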
Cycloheximide cs – affects cycloheximide protein synthesis inhibition readout, counter-screen; 12% of 300,000 active; cell reporter, cycloheximide protein synthesis inhibition counterscreen; max response, %; in the data active = max response mostly above about 13%, no sharp cut-off; inactive = mostly below about 14%; also: read at 38.3 µM for the half of the compounds with a filed dose; 0% is about no effect
Starred values were filed as active, the others as inactive; [ ] = dose if it differs, or a comment. Unless noted, calls follow the shape of the dose curve; as a rule, active = well fitted inhibition curve with a large enough effect; inconclusive = small, poorly fitted or top-dose-only effect, or another doubt; inactive = no such curve, though single readings can be large or run the other way.

Screening CC(C)c1ccc(CN2CCC(Oc3ccc(C(=O)N4CCCC4)cc3)CC2)cc1 returned Pf growth 96h -31%, Shiga inhibitor -11, Pf growth 48h 6.6µM* and Cycloheximide cs -3.
O=C(COc1cccc2ccccc12)N/N=C/C=C/c1ccccc1 was read as Lassa entry inh -2%, Pf growth 96h -4%, MARV entry inh -6%, Shiga inhibitor -13, Pf growth 48h 11% and Cycloheximide cs -3.
For CC(/C=C1\SC(=S)N(CCCC(=O)Nc2ccc(C(=O)O)c(O)c2)C1=O)=C\c1ccccc1 the results were Lassa entry inh -12%, Pf growth 96h inconclusive, MARV entry inh 14%, Shiga inhibitor 10, Pf growth 48h -77% and Cycloheximide cs 9.
S=c1[nH]nc(Nc2ccc(Cl)cc2)s1 was read as Pf growth 96h 90%, Shiga inhibitor 12, Pf growth 48h 20% and Cycloheximide cs 1.
`CCN(CC)CCN1C(=O)C(O)=C(C(=O)c2cc3cccc(OC)c3o2)C1c1cccs1` (stereo not given) gave Lassa entry inh -1%[46.1 µM], Pf growth 96h -3%, MARV entry inh 6%[46.1 µM], Shiga inhibitor -6, Pf growth 48h 18% and Cycloheximide cs 1.
CCC(C(=O)NC(N)=O)c1ccccc1 (stereo not given) was read as Pf growth 96h 4% and Pf growth 48h 3%.
`Cc1ccc(S(=O)(=O)N2CCC(C(=O)OCC(=O)N(CCC#N)c3ccc(F)cc3)CC2)cc1C` gave Lassa entry inh -21%, Pf growth 96h 9%, MARV entry inh 17% and Pf growth 48h inconclusive.
For Nn1c(Cc2ccc(F)cc2)n[nH]c1=S the results were Pf growth 96h 14%, MARV entry inh 4%[46.1 µM], Shiga inhibitor -15, Pf growth 48h 5% and Cycloheximide cs -1.
`C/C1=C2/[N-]C(C(CC(N)=O)[C@@]2(C)CCC(=O)NCC(C)OP(=O)([O-])O[C@H]2[C@@H](O)[C@@H](n3cnc4cc(C)c(C)cc43)O[C@@H]2CO)[C@]2(C)N=C(/C(C)=C3N=C(/C=C4N=C1C(CCC(N)=O)C\4(C)C)[C@@H](CCC(N)=O)[C@]\3(C)CC(N)=O)[C@@H](CCC(N)=O)[C@]2(C)CC(N)=O.CC(=O)O.[Co]` (stereo not given in full) gave Pf growth 96h 0.67µM* and Pf growth 48h 0.85µM*.
Screening CCN1C(=NCC(C)C)N[C@@H](c2cccc(C(F)(F)F)c2)C(C(=O)OC)=C1C returned Pf growth 96h 0.93µM*, Shiga inhibitor -8, Pf growth 48h 13µM* and Cycloheximide cs -3.
O=C(CSC1=NNC(c2ccccn2)S1)Nc1cccc(Cl)c1 (stereo not given) was read as Lassa entry inh -26%, Pf growth 96h inconclusive, MARV entry inh inconclusive, Shiga inhibitor 62*, Pf growth 48h inconclusive and Cycloheximide cs 40*.
`CC(=O)c1ccc(N2CCN(S(=O)(=O)c3cc4[nH]c(=O)c(=O)[nH]c4cc3C)CC2)cc1` gave Lassa entry inh 27%[46.1 µM], Pf growth 96h -4%, Shiga inhibitor 24*, Pf growth 48h 2.3µM* and Cycloheximide cs 19*.
`COc1cc2nc(=S)n3[nH]c(CCn4nc(C)cc4C)nc3c2cc1OC` gave Lassa entry inh inconclusive, Pf growth 96h -10%, MARV entry inh inconclusive, Shiga inhibitor -3, Pf growth 48h 2.9µM* and Cycloheximide cs 9.
`Cn1c(=O)c2c(c3ccccc31)OC(=O)CC2c1ccc(C(F)(F)F)cc1` (stereo not given) gave Lassa entry inh 4%[46.1 µM] and MARV entry inh -2%[46.1 µM].
`COc1cc(Cl)c(NC2=CC(=O)C(=O)c3ccccc32)c(OC)c1` gave Pf growth 96h inconclusive and Pf growth 48h 0.37µM*.
`Fc1ccc(CCNCc2ccccc2Cl)cc1` gave Lassa entry inh 22%, Pf growth 96h -17%, MARV entry inh -7%, Shiga inhibitor 24 and Cycloheximide cs 22*.
CCC1CN(S(=O)(=O)c2cc(-c3cc(C)no3)ccc2OC)c2cc(Cl)ccc2O1 (stereo not given) was read as Lassa entry inh 12%[46.1 µM].
Screening CCOc1ccccc1NC(=O)CCn1c(-c2ccc(OC)cc2)cc(C(C)=O)c1C returned Lassa entry inh -19%[46.1 µM].
Cc1cccc(Cn2c(=O)n(Cc3ccccc3)c(=O)c3oc4ccccc4c32)c1 was read as Lassa entry inh 6%[46.1 µM].
Cc1noc(C)c1S(=O)(=O)N1CCC(C(=O)N2CCN(Cc3ccc4c(c3)OCO4)CC2)CC1 was read as Lassa entry inh -13%, Pf growth 96h 5.9µM*, MARV entry inh 3%, Shiga inhibitor -6, Pf growth 48h inconclusive and Cycloheximide cs -1.
For CCOC(=O)c1c(C)n(C(=O)c2ccco2)c(=O)n1C(=O)c1ccco1 the results were Lassa entry inh -15%, Pf growth 96h 17%, MARV entry inh 1%, Shiga inhibitor -6, Pf growth 48h 18% and Cycloheximide cs -2.
CSCCC(NC(=O)c1ccccc1)C(=O)Nc1ccc(NC(C)=O)cc1 (stereo not given) was read as Lassa entry inh 1%, Pf growth 96h 61%, MARV entry inh 3%, Shiga inhibitor 9, Pf growth 48h 13% and Cycloheximide cs -2.
COc1ccc(C(=O)C(CN2CCOCC2)c2ccccc2)cc1F (stereo not given) was read as Lassa entry inh inconclusive, Pf growth 96h -21%, MARV entry inh 8.9µM*, Shiga inhibitor -7, Pf growth 48h 7% and Cycloheximide cs 2.
Screening FC(F)Sc1ccc(NC(=S)NC(c2ccccc2)c2ccccc2)cc1 returned Lassa entry inh inconclusive, Pf growth 96h inconclusive, MARV entry inh 18µM*, Shiga inhibitor 4, Pf growth 48h -46% and Cycloheximide cs 6.
Screening Cc1ccc2c(CNCc3ccco3)cc(=O)oc2c1 returned Lassa entry inh 8%, Pf growth 96h 62%, MARV entry inh 13%, Shiga inhibitor 55*, Pf growth 48h 70% and Cycloheximide cs 38*.
CN1C(=O)C(=Cc2coc3ccccc3c2=O)C(=O)N(C)C1=O was read as Pf growth 96h 30%, Shiga inhibitor 23, Pf growth 48h 53% and Cycloheximide cs 20*.
`CCOCCc1nnc(NC(=O)CCS(=O)(=O)c2ccccc2)s1` gave Lassa entry inh -19%[46.1 µM], Pf growth 96h 244%, MARV entry inh inconclusive, Shiga inhibitor -5, Pf growth 48h -9% and Cycloheximide cs -2.
Screening O=C1/C(=C/c2cccs2)SC(=S)N1c1cccc(O)c1 returned Lassa entry inh 1%[46.1 µM], Pf growth 96h 22%, MARV entry inh 12%[46.1 µM], Shiga inhibitor 61, Pf growth 48h 69% and Cycloheximide cs 26*.
For COc1cccc(CCNS(=O)(=O)CCNC(=O)c2cccc(OC)c2)c1 the results were Lassa entry inh -3%, Pf growth 96h 14%, MARV entry inh -3% and Pf growth 48h 31%.
For CC1=NN2C(=N)/C(=C\c3cc(C)n(-c4ccccc4)c3C)C(=O)N=C2S1 the results were Lassa entry inh 27%[46.1 µM], Pf growth 96h -16%, MARV entry inh 1%[46.1 µM], Shiga inhibitor -6, Pf growth 48h 32% and Cycloheximide cs 12.
Screening CCN1C/C(=C\c2cccc([N+](=O)[O-])c2)C(=O)/C(=C/c2cccc([N+](=O)[O-])c2)C1 returned Lassa entry inh 2.5µM*, Pf growth 96h 42%, MARV entry inh inconclusive, Shiga inhibitor -3, Pf growth 48h 2.9µM* and Cycloheximide cs -2.
